Source: PubChem
TDP1 cell noCPT: qHTS for Inhibitors of human tyrosyl-DNA phosphodiesterase 1 (TDP1): qHTS in cells in absence of CPT | DT40 Tdp1-/- hTDP1 cells, no CPT, ATP luminescence, 48 h | Potency, µM (series often up to 46.2 µM), for the others: at the highest dose activity change, negative = growth inhibition, actives largely listed as inhibitors | hit rate 15% among 420,000 | AID 686978, 2013; further: on the % scale 0 is the no-effect control and ±100 the full control effect; nearly all actives have a fitted effect of over 55% in size
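Luminescent ATP content (CellTiter-Glo) served as the growth readout. Knockout chicken DT40 cells expressing human TDP1 were exposed to compounds without camptothecin for a minimum 48 hr at 37 °C.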
HepG2 viability: qHTS for Inhibitors of TGF-b: Cytotox Counterscreen | AID 588856, 2011 | Potency, µM (series often up to 46.1 µM), without a hit: at the top dose activity change, negative = cytotoxicity, usual class: cytotoxic | hit rate 0.76% among 410,000 | HepG2 CAGA-GFP viability, ATP luminescence, 18 h
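HepG2 CAGA-GFP cells (1000/well, DMEM with 1% FBS) received compound, then TGF-beta at 500 pg/mL final, and were incubated 18 hours at 37 degrees C. Viability was read by CellTiter-Glo luminescence. Media-only wells were set as complete cell-killing and DMSO as no toxicity.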
TGFb SMAD3 inh: qHTS for Inhibitors of TGF-b. HepG2 CAGA-GFP TGF-b/SMAD3 reporter, GFP fluorescence, 18 h; TGF-beta stimulated, 500 pg/mL final. Potency, µM (highest dose often 46.1 µM), without a hit: top-dose activity, negative = inhibition, most hits filed as inhibitors. hit rate 1.2% among 410,000; further: on the % scale 0 is the no-effect control and ±100 the full control effect; nearly all actives have a fitted effect of over 65% in size
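GFP signal (ex488/em500-530) from TGF-beta-stimulated HEPG2 CAGA-GFP cells, 500 pg/mL final, 18 h at 37 degrees C in DMEM plus 1% FBS, normalized to unstimulated and DMSO-stimulated controls.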
HT1080NT lethal: qHTS for induction of synthetic lethality in tumor cells producing 2HG: qHTS for the HT-1080-NT fibrosarcoma cell line. HT-1080-NT fibrosarcoma viability, CellTiter-Glo ATP luminescence, 48 h. Potency, µM (series often up to 46.1 µM), for inactives: top-dose activity, negative = less viability, usual class: cytotoxic. hit rate 1.6% among 360,000. AID 686970, 2013;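 further: NT is the 2HG producing partner of a matched IDH1 knockdown line; 0% = DMSO-treated cells and -100% = media-only wells without cells; nearly all actives have a fitted effect of over 55% in size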
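HT-1080-NT fibrosarcoma cells (2HG-overproducing), 750 cells/well in RPMI with 5% FBS, dosed after 2 h and incubated 48 h at 37C. CellTiter-Glo luminescence normalized to DMSO and no-cell wells; concentration-response curves fitted and classed.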
HT1080 IDH1KD tx: qHTS for induction of synthetic lethality in tumor cells producing 2HG: qHTS for the HT-1080-IDH1KD cell line; hit rate 2% among 360,000; Potency, µM (series often up to 46.1 µM), for the others: at the highest dose activity, negative = toxicity, usual class: cytotoxic; AID 686971, 2013; HT-1080 IDH1 knockdown viability, ATP luminescence, 48 h;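 further: 0% = DMSO wells and -100% = cell-free medium wells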
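Assay cells: HT-1080 with IDH1 knockdown, 750 per well, RPMI/5% FBS. Exposure: 48 h at 37 °C following 2 h pre-incubation. Read: CellTiter-Glo luminescence; fitted concentration-response, curve class assigned.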
TDP1 cell CPT: qHTS for Inhibitors of human tyrosyl-DNA phosphodiesterase 1 (TDP1): qHTS in cells in presence of CPT; chicken DT40 Tdp1-/-;hTDP1 cells + 20 nM CPT, ATP luminescence, 48 h; Potency, µM (highest dose often 46.2 µM), for the others: at the highest dose activity change, negative = growth inhibition, most hits filed as inhibitors; hit rate 12% among 420,000; AID 686979, 2013; further: on the % scale 0 is the no-effect control and ±100 the full control effect; nearly all actives have a fitted effect of over 55% in size
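Chicken DT40 Tdp1-/- cells stably complemented with human TDP1 were seeded at 400 cells/well in medium containing 20 nM camptothecin, exposed to pin-transferred compounds, and grown at 37 °C for at least 48 hr. Viability was read as ATP luminescence.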
Starred values were filed as active, the others as inactive; u = inconclusive; x = not tested or not shown; [ ] = remark or other dose. An excerpt weighted towards active compounds, which were near 17% of everything screened. The call rests on the fitted dose curve; in most records, active means well fitted curve in the direction sought with a large enough effect; inconclusive means small, poorly fitted or top-dose-only effect, or another doubt; inactive means no such curve, though single readings can be large; an effect the other way counts as inactive or inconclusive. Potency means the concentration at half of the fitted maximal effect.

SMILES	TDP1 cell noCPT	HepG2 viability	TGFb SMAD3 inh	HT1080NT lethal	HT1080 IDH1KD tx	TDP1 cell CPT
CC(=O)CC1c2ccccc2C=C(c2ccsc2)N1c1ccc(-c2cccs2)cc1 (centres undefined)	10µM*	x	x	16%	4%	10µM*
COc1ccc(S(=O)(=O)N(CCN2CCOCC2)Cc2cc(OC)ccc2OC)cc1	13µM*	-6%	8%	1%	1%	-13%
Cc1nnc(-c2cccc(Br)c2)c2cn(-c3ccc(Br)cc3)nc12	15µM*	-12%	u	-12%	-27%	u
O=C(O)c1ccc(Oc2ccc(S(=O)(=O)c3ccc(C(=O)O)c(C(=O)O)c3)cc2)cc1	0%	-7%	8%	1%	7%	2%
COC(=O)c1ccccc1NC(=O)N1c2ccccc2Sc2ccccc21	u	-51%	u	-16%	-26%	18µM*
Cc1ccc(-c2nc(N/N=C/c3cccc([N+](=O)[O-])c3)c3ccccc3n2)cc1	15µM*	-19%	-2%	-2%	11%	13µM*
Cc1cccc(Nc2cc(=O)n(C)c(=O)n2C)c1	3%	12%	0%	5%	0%	-13%
CCSc1nc(O)cc(=O)[nH]1	5%	-1%	-5%	1%	15%	4%
CO[C@H]1[C@H](NC(=O)c2ccsc2)c2ccccc2C12CCN(Cc1cccn1-c1ccccn1)CC2	-26%	x	x	x	x	10%[9.04 µM]
COc1cccc(C(=O)Nc2sc3c(c2C#N)CCN(C(C)=O)C3)c1	1.5µM*	-13%	u	2.6µM*	2.9µM*	2.1µM*
O=C(Nc1cnn(C23CC4CC(CC(C4)C2)C3)c1)c1cnn2c(C(F)(F)F)cc(-c3ccco3)nc12	16µM*	0%	-2%	0%	-2%	18µM*
O=C(CC1N=C2c3ccccc3N=C(SCc3ccccc3Cl)N2C1=O)NC1CCCCC1 (centres undefined)	12µM*	-17%	u	x	x	9.2µM*
N#CCCN(C(=O)COC(=O)CCN=C1NS(=O)(=O)c2ccccc21)c1ccc(F)cc1	-15%	2%	u	3%	0%	-21%
O=C(Nc1cc(Sc2ccccn2)cc([N+](=O)[O-])c1)c1cccc(Cl)c1	u	-69%	11µM*	u	u	u
CCCCc1nn2c(=O)cc(COC(=O)C3CCCCC3)nc2s1	-16%	-3%	u	x	x	-25%
Cc1cc(C(=O)CN2C(=O)C(=O)N(Cc3ccccc3)C2=O)c(C)n1-c1ccccc1F	u	-18%	-5%	0%	-27%	-6%
COC(=O)C(CCSC)NC(=O)Cn1ncc2c([nH]c3ccccc32)c1=O (centres undefined)	-7%	0%	1%	x	x	11%
Nc1cc(S(=O)(=O)N2CCCCC2)ccc1Oc1ccc(Cl)cc1	8.2µM*	0%	u	0%	u	u
CCCCOc1cc(C)nc(NCc2ccccc2)n1	16µM*	-29%	-29%	u	u	4.1µM*
COc1cnc(-c2ccccc2)nc1Oc1cccc(C)c1	u	-13%	-2%	-2%	-6%	u
CCC(C)(C)n1nnnc1C(c1cc(OC)c(OC)c(OC)c1)N1CCN(c2ccccc2)CC1 (centres undefined)	-22%	27%	17%	6%	11%	-9%
Cc1cc(OCCCn2c(CCNC(=O)C3CCCCC3)nc3ccccc32)ccc1Cl	7.3µM*	-115%	u	x	x	6.5µM*
CCCN(C(=O)C1CC(=O)N(c2ccccc2C(C)CC)C1)C1CCS(=O)(=O)C1 (centres undefined)	-6%	8%	1%	4%	6%	-8%
COC(=O)[C@@]12C[C@@H](CC(=O)NCCC(C)C)C(=O)N(CCc3ccc(OC)c(OC)c3)C1=CCC(C)(C)C2	21µM*	x	x	-15%	-27%	u
Cc1cccc(OCC(=O)Nc2nonc2-c2ccc(Br)cc2)c1C	u	-38%	u	x	x	18µM*
SMILES	TDP1 cell noCPT	HepG2 viability	TGFb SMAD3 inh	HT1080NT lethal	HT1080 IDH1KD tx	TDP1 cell CPT
S=C(Nc1cccc2ccccc12)Nc1cccc2ccccc12	u	7%	0%	-17%	-16%	u
CN(C)N=Nc1nc2c(c(=O)n(C)c(=O)n2C)n1C	-21%	-5%	-11%	25%	15%	6%
CCOC(=O)N1CCc2c(sc3c2c(=O)n(CCc2ccccc2)c(=O)n3Cc2cc(C)ccc2C)C1	-7%	3%	1%	x	x	-6%
O=C(Nc1ccc(N2CCOCC2)c(S(=O)(=O)Nc2ccccc2Cl)c1)c1ccc(=O)[nH]n1	16µM*	-3%	-26%	-2%	0%	u
N#Cc1ccccc1OCC(=O)NCCNC(=O)COc1ccccc1C#N	-7%	7%	-2%	11%	6%	-2%
CCn1c2ccccc2c2cc(NC(=O)C3CCN(S(=O)(=O)c4cccs4)CC3)ccc21	21µM*	1%	8%	0%	-2%	16µM*
CCc1cc2c(COC(=O)c3cccc(S(C)(=O)=O)c3)cc(=O)oc2cc1O	u	-4%	8%	u	-14%	u
Cc1cc(Cn2nc(-c3ccccc3)cc2C(=O)NCC2CC2)on1	-10%	0%	12%	0%	-3%	-21%
O=C(Nc1ccc(C(F)(F)F)cc1)C1CC(=O)N(c2ccc3c(c2)OCCO3)C1 (centres undefined)	-16%	-14%	-17%	-5%	-11%	-15%
COc1cc(OC)cc(C2=Cc3ccccc3C(CC(C)=O)N2c2ccc(C#CCCO)cc2)c1 (centres undefined)	u	x	x	u	u	21µM*
O=C(NCCc1ccccc1)c1nnc(Cc2cccc(F)c2)o1	-23%	-49%	-11%	x	x	-12%
COc1ccc(/C=C(/NC(=O)c2ccccc2)C(=O)N/N=C/c2cccs2)cc1OC	-3%	-6%	-4%	0%	3%	-2%
COC(=O)c1ccc(C(=O)OC)c(NC(=O)N2c3ccccc3Sc3ccccc32)c1	u	-21%	-3%	4%	-4%	u
